This note sets out measurements from PubChem BioAssay AID720650 (Broad Institute, 2013).

A number with no mark means an inactive call. Calls of active or inactive are those of the source. The rule behind the calls is not given here. A value given as a limit tells only on which side of the number the result lay.

A short description of this assay: C difficile toxins, biochemical counterscreen, UDPG substrate absence, confirmatory dose response (AID 720650). The settings on record: series mostly up to 19.5 µM; activity change, negative = inhibition: at the top concentration. In general terms: Counterscreens check selectivity or assay interference.
As for `CC(=O)Nc1ccc(S(=O)(=O)Nc2nc3ccccc3nc2-n2ccc(=NC(=O)c3ccc(F)cc3)cc2)cc1`, the “activity change, negative = inhibition” value was 9.83%.

Regarding `Cn1c(=O)c2c(nc(N3CCOCC3)n2CCSc2ncccn2)n(C)c1=O`, the “activity change, negative = inhibition” value was -6.82%. Regarding `O=C(Nc1ccccc1F)N(Cc1ccc(F)cc1)Cc1nc2ccccc2c(=O)[nH]1`, the “activity change, negative = inhibition” value is -7.11%. Turning to `O=C(NC(=S)NNS(=O)(=O)c1ccccc1)c1cccnc1`, the “activity change, negative = inhibition” value was -9.81%. Take `Cc1cc(O)ccc1N=Cc1c(C(F)(F)F)[nH][nH]c1=O`: the AC50 is 10.9 µM (active). With `Cc1ccc(/C=C(\C#N)C(=O)Nc2ccccn2)o1`, the “activity change, negative = inhibition” value is -11.4%. As for `COC(=O)C[C@H]1CC[C@@H]2[C@@H](COc3ccc(NC(=O)c4cccc(OC)c4)cc3C(=O)N2C)O1`, the “activity change, negative = inhibition” value is -6.96%. As for `CC12CCC3C(=CCc4cc(O)ccc43)C1CC(=NO)C2O` (centres undefined), the AC50 was 19.4 µM (active).

As to `CC(=O)Nc1ccc(S(=O)(=O)N2CCCC(C(=O)O)C2)cc1` (centres undefined), the “activity change, negative = inhibition” value is -9.46%. Same read-out and setting: the same measure for `O=C(O)c1c(C(=O)O)c(-c2ccc(Br)cc2)n2c1CSC2`: -10.2%; for `C=CC[C@@H](CC(=O)N(CCO)Cc1ccccc1)C(=O)NC[C@@H](OC(=O)[C@@H](CC=C)CC(=O)OC(C)(C)C)c1ccccc1`: -9.68%; for `COC(=O)Cc1ccc(NC(=S)NCc2ccc(OC)cc2)cc1`: -3.9%. Take `COc1ccc(CNC(=O)C2=CC(c3ccc(C)cc3)=NS(=O)(=O)N2C)cc1`: the “activity change, negative = inhibition” value was -9.88%. Turning to `CCc1cc(-c2n[nH]c(C)c2-c2nc(C)cs2)c(O)cc1OC`, the AC50 is above 39 µM.

As for `Cc1ccc(NNC(=O)c2ccno2)cc1Cl`, the AC50 is 0.401 µM (active). On to `CCOc1ccccc1/C=C/c1onc(C)c1S(=O)(=O)N1CCC(C(=O)N(CC)CC)CC1`, for which the “activity change, negative = inhibition” value was -11.7%. On to `COCC(=O)N1CC[C@@H]2[C@H]1c1cc(-c3ccccc3)ccc1N(C)[C@H]2CO`, for which the AC50 is 6.54 µM (active).

As to `COc1ccc(C(=O)NC(C(=O)NCc2ccccc2OC)C(C)C)cc1` (centres undefined), the “activity change, negative = inhibition” value was -8.6%. `CC(OC(=O)[C@@H](NC(=O)OCc1ccccc1)C(C)C)C(=O)Nc1ccc(N2CCOCC2)cc1` (some centres undefined): the “activity change, negative = inhibition” value is -15.4%.

In the case of `COc1ccc(C2=NS(=O)(=O)N(C)C(C(=O)NCc3ccc4c(c3)OCO4)=C2)cc1`, the “activity change, negative = inhibition” value was 0.057%. For the compound `C/C(CCc1ccccc1)=N\NC(=O)C1C2CCCCC21` (centres undefined), the “activity change, negative = inhibition” value is -1.85%. `CNC(=O)C1CCN(S(=O)(=O)c2c(C)noc2/C=C/c2cccc(C)c2)CC1`: the “activity change, negative = inhibition” value is -11.4%. For the compound `CNC(=O)C[C@H]1CC[C@@H]2[C@H](COc3ccc(NC(=O)c4ccc(OC)cc4)cc3C(=O)N2C)O1`, the AC50 was above 39 µM. For `COCC(=O)N1CC[C@@H]2[C@H]1c1cc(-c3ccc(OC)cc3)ccc1N(C)[C@H]2CO`, the AC50 is 10.2 µM (active).

Turning to `COc1ccc(C(O)(C(C)C)C(CN2CCOCC2)c2ccccc2)cc1` (centres undefined), the “activity change, negative = inhibition” value is -13.9%. As for `COc1ccc(/C=C/c2onc(C)c2S(=O)(=O)N2CCC(C(=O)N3CCC(C)CC3)CC2)cc1`, the “activity change, negative = inhibition” value is -5.37%. Regarding `Cc1ccccc1COc1ccc2oc(C)c(C(=O)O)c2c1`, the “activity change, negative = inhibition” value is -13.2%. Turning to `Oc1ccc(-c2nccs2)cc1`, the concentration at half-maximal activity (AC50) was 10.2 µM (active).

In the case of `CCCNC(=O)C[C@H]1CC[C@@H]2[C@@H](COc3ccc(NC(=O)c4ccc5c(c4)OCO5)cc3C(=O)N2C)O1`, the AC50 was above 39 µM. For `CCOC(=O)c1ccc(N=c2sc(C(=O)OC)cc(=O)n2CCCN2CCOCC2)cc1`, the “activity change, negative = inhibition” value is -1.44%. As for `O=C1CSC(=Nc2ccc(O)cc2)N1`, the concentration at half-maximal activity (AC50) is 17.6 µM (active). Consider `O=C(CCn1cnc2ccccc21)N/N=C/c1ccc(O)cc1`, for which the AC50 was 12.2 µM (active).

For `O=C(NCc1ccccc1)C1Cc2c(-c3cccc(F)c3)ccnc2O1` (centres undefined), the “activity change, negative = inhibition” value was -12.2%. In the case of `O=C(C1CCOCC1)N1CC[C@@H]2[C@@H](CO)Nc3ccc(-c4ccc(F)cc4)cc3[C@@H]21`, the AC50 was 22 µM (active).

Turning to `Cc1scc(C(=O)N2CCN(c3ccc(Cl)cc3)CC2)c1C`, the “activity change, negative = inhibition” value was 5.76%. Turning to `CC(Sc1nc2ccccc2n1C)C(=O)Nc1ccc(N2CCOCC2)cc1` (centres undefined), the “activity change, negative = inhibition” value was -16.8%. In the case of `CCOC(CCNC(=O)c1cn(CCOC)c(=O)c2c1c1ccccc1n2C)OCC`, the “activity change, negative = inhibition” value was 5.74%. On the same count and under the same terms, next, `c1ccc2[nH]c(-c3ccc4c(c3)OCO4)nc2c1`: -21.3%. For the compound `COc1ccc(-c2ccc3c(c2)[C@H]2[C@H](CCN2C(=O)Cc2cccnc2)[C@@H](CO)N3C)cc1`, the AC50 is 14.7 µM (active).

By AC50 is commonly meant the concentration giving half of the maximal activity seen.
